Polio RdRp inh: inhibitors of poliovirus RNA polymerase binding and polymerization; P03300; poliovirus polymerase elongation, fluorescence polarization; active compounds read low; 150,000 compounds, 0.66% hits; % elongation, % (compound at 16.7 µg/mL); in the data active = % elongation below about 90%
MbtI inh: blocks the Mycobacterium tuberculosis siderophore enzyme MbtI | P9WFX0 | purified MbtI enzyme, fluorescence intensity read-out | inhibition, % (concentration not given with the values) | 100,000 compounds, 0.89% hits | AID 493033; in the data active = inhibition mostly above about 56%, no sharp cut-off; inactive = mostly below about 77%
Target sequence (P9WFX0 whole entry, looked up): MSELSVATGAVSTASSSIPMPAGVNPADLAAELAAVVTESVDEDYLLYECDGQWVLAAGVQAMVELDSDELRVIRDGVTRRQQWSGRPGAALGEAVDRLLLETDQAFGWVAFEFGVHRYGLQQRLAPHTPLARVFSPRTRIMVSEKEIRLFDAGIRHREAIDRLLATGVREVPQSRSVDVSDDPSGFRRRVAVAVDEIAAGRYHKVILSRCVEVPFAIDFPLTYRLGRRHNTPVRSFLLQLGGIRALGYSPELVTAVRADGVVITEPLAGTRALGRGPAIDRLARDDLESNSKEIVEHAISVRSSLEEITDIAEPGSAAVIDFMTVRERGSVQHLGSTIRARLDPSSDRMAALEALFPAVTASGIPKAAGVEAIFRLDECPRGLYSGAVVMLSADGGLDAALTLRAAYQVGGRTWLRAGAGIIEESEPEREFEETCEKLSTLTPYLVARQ
AID504770: growth inhibitors of E. coli YBA685 in a screen for V. cholerae RctB (chromosome II replication) inhibitors | z-score (test concentration not listed) | AID 504770 | 130,000 compounds, 0.27% hits | E. coli YBA685 rctB-dependent plasmid, OD600 growth, 3 h; active compounds read low; in the data active = z-score below about -2, passing the limit was not always enough
MenB inh: inhibitors of Mycobacterium tuberculosis MenB enzyme; inhibition, % (no concentration beside the values); 100,000 compounds, 0.43% hits; MenB enzyme assay, absorbance read-out; in the data active = inhibition above about 21%, passing the limit was not always enough
* = called active by the depositor; . = no result shown; ! = a repeat was not active. This is a sample that favours compounds with a hit; in the whole collection about 1.4% have one here.

SMILES	Polio RdRp inh	MbtI inh	AID504770	MenB inh
CN1CCC(N(Cc2ccco2)C(=O)c2cc3sccc3n2Cc2ccccc2)CC1	102.0	8.0	-0.7	-22.0
COc1ccc2nc(SCC(=O)c3ccc(O)c(O)c3)[nH]c2c1	100.0	70.2*	-0.2	0.7
Fc1ccc(/C=N/c2nnc3nc[nH]n23)cc1	88.0*	.	-0.7	-3.6
CC(=O)Nc1ccccc1OCCOc1ccccc1NC(C)=O	.	.	-0.35	.
CCN(CC)c1ccc(/C=C(/C#N)C(=O)NC(C)C)o1	77.0	4.5	-3.4*	-162.3
CCOC(=O)c1cccc2ncccc12	99.0	96.0*	0.75	-60.9
CCn1cc(C(=O)O)c(=O)c2cc3c(cc21)OCO3	102.0	-1.4	-3.75*	-7.3
CCCC(=O)Nc1nonc1-c1ccc(OC)cc1	103.0	-0.2	0.65	-16.2
O=C(Cn1c(=S)[nH]c2ccccc21)c1ccc(-c2ccccc2)cc1	103.0	.	1.9	-13.4
COc1cccc(-c2nnc(SCC(=O)NC3CCCCC3)o2)c1	88.0*	.	.	.
COc1ccc(NC(=O)CN(C)C(C)C(=O)Nc2ccc(NC(C)=O)cc2)cc1 (stereo unspecified)	104.0	8.1	1	13.1
CC(=O)N1CCCCC1c1cccnc1.O=[N+]([O-])O.[Ag] (stereo unspecified)	60.0*	.	-5.5*	-36.0
Cc1csc(CC(N)=S)n1	102.0	98.2*	-1.65	-55.7
COC(CNc1ncnc2sc(-c3ccccc3)cc12)OC	102.0	79.8*	-0.35	-28.5
COc1ccc(-c2nnc(C3CCN(S(=O)(=O)c4ccc(F)c(C)c4)CC3)o2)cc1	101.0	-0.4	-0.35	-4.3
Cc1ccc(/C=N/n2c(-c3ccc(Cl)cc3)csc2=NCC2CCCO2)o1 (stereo unspecified)	101.0	9.9	-0.25	-59.9
O=c1[nH]c(N2CCN(Cc3ccccc3)CC2)nc(O)c1Cc1ccccc1	102.0	-12.6	-0.55	-35.8
CN1CCN(S(=O)(=O)c2ccc(Br)cc2)CC1	101.0	.	-1.3	-0.6
CC(OC(=O)Cn1c(=O)oc2ccccc21)C(=O)N(C)Cc1cccc(F)c1 (stereo unspecified)	103.0	5.4	0.4	4.1
Cc1c2cnn(-c3ccccc3)c(=O)c2c(C)n1CCCC(=O)Nc1cccc(F)c1	82.0*	.	.	.
CN(Cc1nc(-c2ccccc2)no1)C(=O)C12CC3CC(CC(C3)C1)C2	101.0	-1.1	-0.1	-17.8
CCOC(=O)N1CCC(=NNc2nc3ccccc3[nH]2)CC1	107.0	2.4	0.15	0.7
Cc1ccc(C)n1CCC(=O)O	69.0*	0.8	0.5	-51.6
C/C(N)=C(/C#N)C(=O)CN(C)C1CCCCC1	100.0	11.2	-0.05	-0.8
CCN1C(=O)C(=Cc2ccc(OC(F)F)cc2)C(=O)N(CC)C1=S	101.0	54.5*	0.6	-85.5
SMILES	Polio RdRp inh	MbtI inh	AID504770	MenB inh
Nc1cc(Cl)c(N2CCOCC2)cc1N1CCOCC1	.	.	0.25	.
Cc1nnc(SCCCn2c(N3CC(C)OC(C)C3)nc3c2c(=O)[nH]c(=O)n3C)s1 (stereo unspecified)	104.0	10.7	1.95	-9.2
C/C(C/C(C)=C1/SC(=S)NC1=O)=C1\SC(=S)NC1=O	102.0	80.8*	-0.35	-54.5
OCc1cc2c(cc1Br)OCO2	.	.	0.8	.
CCSc1cc(C(F)(F)F)nc2cc(C(C)(C)C)nn12	100.0	86.5*	0.4	-9.9
COc1ccc(Cl)cc1N/C=C(/C#N)c1nc2ccccc2n1C	101.0	4.7	-0.65	-32.5
CSc1ccc(CCNC(=O)Nc2cn(C)c(=O)c3ccccc23)cc1	45.0*	-6.2	2.15	-28.5
O=C1C2CCCCC2=NN1c1ccccc1 (stereo unspecified)	101.0	70.5*	-1.5	-17.6
CNC(=O)c1c(C)[nH]c(=S)c(C#N)c1-c1ccco1	103.0	98.7*	1.45	-26.4
O=C(CN1C(=O)/C(=C\c2ccc(Cl)cc2)Sc2ccccc21)NCC1CCCO1 (stereo unspecified)	100.0	3.3	-0.3	-8.7
Cc1nn(-c2ccccc2)nc1CNS(=O)(=O)c1cccs1	.	.	-3.3*	.
COCCNC(=O)c1nnc(Cc2ccc(C)cc2)o1	101.0	-4.8	-0.5	-28.6
CCN1CCCC1CNc1ncnc2c1cnn2-c1ccc(C)cc1 (stereo unspecified)	101.0	118.3	-1.1	-21.8
O=c1c2c(-c3ccccc3)csc2nc2n1CCC2	106.0	.	0.15	-1.2
CCn1c(CCC(=O)N2CCN(c3ccccn3)CC2)nc2cc(S(N)(=O)=O)ccc21	55.0*	103.1	0.05	-1.1
Cc1cc(N2CCOCC2)cc(C)[n+]1[O-]	101.0	17.4	-0.45	45.8*
CCc1ccc(Nc2nnc(SCC(=O)NC3(C#N)CCCC3)s2)cc1	102.0	7.2	-0.25	-9.5
COc1ccc(C2(CNC(=O)c3ccco3)CCOCC2)cc1	78.0*	.	0.15	-12.9
CN1CCC(=NNC(=O)c2cccc(S(=O)(=O)Nc3cc(Cl)ccc3Cl)c2)CC1	95.0	1.1	0.35	-6.8
CC(=O)NC(NC(C)=O)c1ccc2c(c1)OCO2	102.0	-4.5	-0.05	31.4*
Cc1cc2oc(=O)cc(CSc3ncccn3)c2cc1Cl	105.0	62.6	-3.1*	-21.0
N#CC(C#N)=C1CCc2ccccc21	103.0	9.3	0.85	9.2
Oc1ccccc1OCc1nc2ccccc2s1	102.0	51.8*	0	.
CC(C)NC(=O)COc1ccc(Br)cc1	.	.	-0.75	.
O=C(Nc1ccccc1)NC12CC3CC(CC(C3)C1)C2	.	.	0.1	.
SMILES	Polio RdRp inh	MbtI inh	AID504770	MenB inh
O=c1cc(-c2c(F)c(F)c(F)c(F)c2F)oc2c(F)c(F)c(F)c(F)c12	90.0*	28.7	2.6	-30.6
Cc1cc(C(=O)OCC(=O)c2ccc3[nH]c(=O)[nH]c3c2)c2ccccc2n1	90.0*	-3.1	-0.25	-10.1
CC(=O)/C=C(\C)Nc1ccccc1S	101.0	0.8	-1.2	28.0*
CCN1C(=O)N/C(=C/c2cn(Cc3ccccc3)c3ccccc23)C1=O	103.0	-9.1	0.25	-33.9
CCCCn1nnnc1CSc1nnc(-c2cc(OC)c(OC)c(OC)c2)n1-c1ccccc1F	109.0	6.0	-0.6	6.3
COc1cc(NC(=O)C(F)(F)F)c(OC)cc1Br	102.0	-6.6	-0.5	32.8*
COc1ccc(C=C2C(=O)NC(=O)NC2=O)cc1	103.0	27.1	0.3	-41.8
CCN(CC)S(=O)(=O)c1ccc2c(c1)nc(CC(=O)O)n2C	81.0*	94.1*	0.5	-20.9
CCn1c(CS(=O)(=O)c2cc(C)ccc2C)nc2cc(C(=O)O)ccc21	81.0*	-11.2	-0.55	1.3
Cn1c(C=Nc2ccc(Cl)cc2)nc2ccccc21	103.0	-19.1	-0.15	1.2
CCN(CC)S(=O)(=O)c1ccc(Cl)c(C(=O)OC)c1	102.0	-14.1	1.8	-15.8
Cc1ccc(C(c2nnnn2C(C)(C)C)N2CCC(C)CC2)cc1 (stereo unspecified)	103.0	-7.0	-2.1	-13.0
COC(=O)c1cn(CC(=O)NC2CCCCCC2)c2ccccc12	100.0	-1.4	0.65	30.7*
COc1cccc(NC(=O)c2cnn(C)c2-n2cccc2)c1	.	.	0.2	.
Cc1occc1-c1nnc2sc(-c3cccc(F)c3)nn12	103.0	95.2*	0.15	-72.7
O=c1[nH]c2ccc(S(=O)(=O)Nc3ccc(O)cc3)cc2[nH]1	104.0	-6.0	-0.4	6.5
COc1cc2c(cc1OC)C(C)N(C(=O)CN1C(=O)CCc3ccccc31)CC2 (stereo unspecified)	102.0	-6.2	-2.9*	-11.5
O=C(Cc1ccccc1)Nc1sc2c(c1C(=O)Nc1ccccc1Cl)CCCC2	85.0*	.	.	.

High-throughput results: PubChem, ICCB-Longwood Screening Facility, Harvard Medical School
